Assay [1] is described as follows: Cell Viability - MRC5 (AID 434; calls by dose curve;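 note: potency is the fitted concentration of half-maximal effect; potency reflects cytotoxicity seen as loss of intracellular ATP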). The settings on record: MRC5 lung fibroblast viability, qHTS. The gist of the method:
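AC50 values come from Hill-equation fits of intracellular ATP loss, measured by CellTiter-Glo luminescence. Normal lung fibroblasts (MRC5) had 40 hr compound treatment at 37 C, normalized between DMSO and 100 uM tamoxifen.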
(qHTS replaces the single test concentration by a dilution series.)

Assay [2] can be described thus: Cell Viability - Renal Proximal Tubule (AID 545). Note: nearly all actives have a fitted effect of over 40% in size. The settings on record: renal proximal tubule cells viability; series mostly up to 91.7 µM. An outline of the steps: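 Rat renal proximal tubule primary cells, 1000/well, exposed to compounds for 40 hr at 37 °C in complete medium; cellular ATP read by CellTiter-Glo luminescence. AC50 from concentration-response fitted with standard Hill equation.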

Assay [3] is described as follows: Cellular Toxicity (caspase-3) HepG2 (AID 654).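 Note: cells exposed to compound for 16 hours before reading; 0% = DMSO alone and 100% = caspase signal from 100 µM tamoxifen.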 The settings on record: HepG2 caspase-3 activation, luminescence, 0% = DMSO only, 100% = tamoxifen; series mostly up to 92.2 µM. The gist of the method:
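Luminescent Caspase-Glo 3/7 readout after 16 hr compound exposure of human hepatocellular carcinoma HepG2 cells at 37 °C; qHTS concentration-response, normalized DMSO = 0%, 100 uM tamoxifen = 100%; AC50 by standard Hill equation.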

Assay [4] is described as follows: Cellular Toxicity (caspase-3) SHSY5Y (AID 657). The settings on record: SH-SY5Y caspase-3 activation, DMSO zero, 10 µM staurosporine = 100%; series mostly up to 91.7 µM. An outline of the steps:
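SH-SY5Y human neuroblastoma cells, 1500/well, exposed to compound for 16 hours at 37 °C in complete medium. Caspase-3/7 activity read by Caspase-Glo luminescence after 1 hr at room temperature, normalized to DMSO and 10 uM staurosporine; AC50 from Hill fit.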

Assay [5] in a line: Cellular Toxicity (caspase-3) H-4-II-E (AID 663).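 For caspase-3 activation: cells exposed to compound for 16 hr before readout.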 Note: potency is the fitted concentration of half-maximal effect. The settings on record: H-4-II-E rat hepatoma; Potency: caspase-3 activation; series mostly up to 92.2 µM. An outline of the steps: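 Caspase 3/7 activation measured by luminescent aminoluciferin substrate cleavage after 16 hr compound treatment of H-4-II-E cells in complete medium. Increase normalized between DMSO (basal) and 100 uM tamoxifen (100%); Hill-equation AC50 from concentration-response.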

Assay [6] in a line: Cellular Toxicity (caspase-3) N2a (AID 665).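 Note: compound exposure lasted 16 h at 37 °C before readout.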 The settings on record: N2a cells, luminescence, normalized: DMSO 0%, 10 µM staurosporine 100%; series mostly up to 92.2 µM. The gist of the method: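 Luminescent Caspase-Glo 3/7 readout in N2a mouse neuroblastoma cells after 16 h compound exposure at 37 °C. Signal scaled to DMSO (basal) and 10 uM staurosporine (100%). Concentration-response fitted with Hill equation for AC50.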

A short description of assay [7]: Cell Viability - LYMP2-001 (AID 921). Note: nearly all actives have a fitted effect of over 70% in size. Note: potency is the fitted concentration of half-maximal effect. The settings on record: LYMP2-001 lymphoblastoid cell viability; series mostly up to 92.2 µM. An outline of the steps: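 Human lymphoblastoid LYMP2-001 cells, 2500 per well, in complete medium, treated 24 h at 37 C. Viability from cellular ATP by CellTiter-Glo luminescence; AC50 from Hill-equation fits of qHTS concentration-response.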

The nature of assay [8]: MultiTox-Fluor Cytotoxicity Assay - LYMP1-003 - Dead Cells (AID 961). Note: nearly all actives have a fitted effect of over 70% in size. Note: potency is the fitted concentration of half-maximal effect. The settings on record: LYMP1-003 lymphoblastoid cells, dead-cell protease fluorescence; series mostly up to 92.2 µM. An outline of the steps:
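LYMP1-003 human lymphoblastoid cells (2500/well) exposed to compound 16 h at 37 C in complete medium; dead-cell protease read with bis-AAF-R110 fluorescence (Ex/Em 485/520) after 60 min at room temperature. Normalized to DMSO and 15 uM tetraoctylammonium bromide; AC50 from Hill fit.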

A short description of assay [9]: Cell Viability - LYMP1-003 - Assay at 40 hr (AID 964). Note: nearly all actives have a fitted effect of over 60% in size. Note: potency is the fitted concentration of half-maximal effect. The settings on record: LYMP1-003 lymphoblastoid viability; series mostly up to 92.2 µM. The gist of the method:
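LYMP1-003 lymphoblastoid cells, 2500/well; 5 hr preincubation, 40 hr compound exposure, 37 C; CellTiter-Glo 30 min RT; luminescence; Hill-fit AC50. Positive control tetraoctylammonium bromide.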

Assay [10] can be described thus: Cell Viability - LYMP2-009 (AID 968). Note: nearly all actives have a fitted effect of over 55% in size. Note: potency is the fitted concentration of half-maximal effect. The settings on record: LYMP2-009 lymphoblastoid cell viability; series mostly up to 92.2 µM.
Assay [11] in a line: Cell Viability - LYMP2-021 (AID 974).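 Note: compound exposure lasts 24 hours at 37 °C; nearly all actives have a fitted effect of over 55% in size.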 Note: potency is the fitted concentration of half-maximal effect. The settings on record: LYMP2-021 lymphoblastoid cells viability; series mostly up to 92.2 µM. The gist of the method:
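ATP luminescence (CellTiter-Glo, 30 min RT) after 24 h compound exposure at 37 C; 2500 human lymphoblastoid cells/well, 5 h settle beforehand. Cytotoxicity = concentration-dependent ATP drop, AC50 by Hill fit.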

Assay [12] is described as follows: Cell Viability - LYMP2-006 (AID 978).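 Note: cells exposed to compound for 24 hours; nearly all actives have a fitted effect of over 60% in size.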 Note: potency is the fitted concentration of half-maximal effect. The settings on record: LYMP2-006 lymphoblastoid cell viability, qHTS; series mostly up to 92.2 µM. An outline of the steps:
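Human lymphoblastoid cells (LYMP2-006), 2500/well in complete medium, were treated with compound for 24 hr at 37 C. Cellular ATP was read by CellTiter-Glo luminescence after 30 min, and AC50 values came from Hill-equation fits of concentration-response data.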

The nature of assay [13]: Cell Viability - LYMP2-008 (AID 980). Note: nearly all actives have a fitted effect of over 60% in size. Note: potency is the fitted concentration of half-maximal effect. The settings on record: LYMP2-008 lymphoblastoid cell viability, qHTS; series mostly up to 92.2 µM. The gist of the method:
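Luminescent ATP read-out (CellTiter-Glo, 30 min RT) after 24 hr compound exposure at 37 C of human lymphoblastoid cells in complete medium. Decrease in ATP taken as cytotoxicity; AC50 derived by standard Hill fit of qHTS concentration-response data.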

A short description of assay [14]: Cell Viability - LYMP2-018 (AID 985). Note: nearly all actives have a fitted effect of over 50% in size. Note: potency is the fitted concentration of half-maximal effect. The settings on record: LYMP2-018 lymphoblastoid cells, viability (qHTS); series mostly up to 92.2 µM. The gist of the method:
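2500 cells/well; 5 hr 37 C; cmpd 24 hr 37 C, complete medium; CellTiter-Glo 30 min RT; luminescence. Tetraoctylammonium bromide positive control. AC50 via Hill fit.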

The nature of assay [15]: Cell Viability - LYMP1-002 - Assay at 24 hr (AID 993). Note: potency is the fitted concentration of half-maximal effect. The settings on record: LYMP1-002 lymphoblastoid cells viability; series mostly up to 92.2 µM. An outline of the steps:
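CellTiter-Glo luminescence (intracellular ATP) after 24 h compound exposure, 37 C, in LYMP1-002 human lymphoblastoid cells; decreased ATP taken as cytotoxicity. AC50 from standard Hill fit of concentration-response curves.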

The nature of assay [16]: qHTS assay for environmental chemicals that activate the Aryl hydrocarbon Receptor (AhR) signaling pathway (AID 651777). Note: % of control where 0% means no effect; nearly all actives have a fitted effect of over 15% in size. The settings on record: 1A2-DRE human hepatoma cells, luciferase, 24 h; activation: hits give high values. An outline of the steps: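 Quantitative HTS in stably transfected human liver-derived cells whose luciferase gene sits downstream of the CYP1A2 promoter and dioxin response element. After 24 hr exposure at 37 C, One-Glo luminescence was measured.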

Assay [17] concerns the target Mitogen-activated protein kinase 10 (Mus musculus) (UniProt Q61831). The experiment in a line: JNK3 AlphaScreen Assay (AID 530; active = well fitted curve in either direction with a large enough effect, not every such curve was filed as active;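 note: kinase came from lysate of stimulated human HepG2 cells; signal reports phosphorylation of biotinylated GST-cJun 1-79 at Ser73 with 10 µM ATP; % is set by controls: 0 for no effect and ±100 for the full control effect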). The settings on record: JNK3 lysate, c-Jun phosphorylation; series mostly up to 57.1 µM. An outline of the steps:
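Kinase buffer: 20 mM Tris-HCl pH 7.6, 10 mM MgCl2, 1 mM DTT, 0.1 mM Na3VO4, 0.01% Tween-20; ATP 10 uM. Substrate biotin-GST-cJun(1-79), enzyme from activated HepG2 lysates. Detection by Ser73 phospho-antibody AlphaScreen.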
On the technique in general: In Alpha technology, singlet oxygen from a donor bead excites a nearby acceptor bead.

Assay [18] can be described thus: Cellular Toxicity (caspase-3) Renal Proximal Tubule (AID 667).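 Note: cells exposed to compound for 16 hours at 37 °C before detection.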 The settings on record: renal proximal tubule cells; series mostly up to 91.7 µM. The gist of the method: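 Freshly isolated primary rat kidney proximal tubule cells, 1000/well, treated 16 hr at 37 °C, then Caspase-Glo 3/7 luminescence after 1 hr. Normalized to DMSO and 10 uM staurosporine; AC50 from Hill fit.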

Assay [19] in a line: Cell Viability - LYMP1-003 - Assay at 24 hr (AID 963).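 Note: plate controls were DMSO only for no effect and tetraoctylammonium bromide positive control for full effect.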 The settings on record: LYMP1-003 lymphoblastoid cell viability; series mostly up to 92.2 µM. The gist of the method: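 CellTiter-Glo luminescence (intracellular ATP) read after 24 hr, 37 C compound exposure of 2500 LYMP1-003 human lymphoblastoid cells/well in complete medium; qHTS concentration series; AC50 via standard Hill equation.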

The nature of assay [20]: qHTS assay for small molecule activators of the human pregnane X receptor (PXR) signaling pathway (AID 720659; call rule not given here; note: 0% is about no effect). The settings on record: DPX-2 HepG2 CYP3A4-luciferase, 24 h; series mostly up to 92.3 µM.

Values joined by “and” are separate entries in the source; they are usually repeats but may differ in a detail not shown here. Equal entries are not always repeated. Values without a mark were called inactive. Records with an inconclusive call do not appear. Active and inactive are the calls of the source. Unless noted, calls come from the whole dose curve; as a rule, active = well fitted curve in the direction sought with a large enough effect; inconclusive = small, poorly fitted or top-dose-only effect, or another doubt; inactive = no such curve, though single readings can be large; an effect the other way counts as inactive or inconclusive.

As for `CN1CSC(=S)N(C)C1`, the Potency in [1] is above 92 µM; in assay [7], 12.6 µM (active); in [9] it was 39.8 µM (active); in assay [10], 31.6 µM (active); in [11], 39.8 µM (active); in assay [12], 39.8 µM (active). The Potency was 39.8 µM (active) in assay [13], 12.6 µM (active) in assay [14] and 39.8 µM (active) in assay [15]. Also, the compound was called inactive in assay [2], in assay [3], in assay [4] and in assay [6]. Moreover, the Potency entry in assay [5] and in assay [8] was “inactive” each time. Also, the activation in assay [16] was -0.101% and -0.0706%.
Consider `Nc1cc(Cl)ccc1Cl`, for which, in assay [1], the Potency was above 92 µM. For the same compound, the Potency entry in assay [17], in [5], in [7], in assay [9], in [11] and in assay [14] was “inactive” each time. Further, in [15], the Potency result is “inactive”. The compound was classed as inactive in [2], in assay [3], in assay [6], in assay [18], in assay [19] and in [20].
For `O=[N+]([O-])c1c(Cl)c(Cl)c(Cl)c(Cl)c1Cl`, the Potency in [1] was above 92 µM. Also, the Potency entry in assay [17], in assay [5], in assay [7], in assay [8], in assay [9] and in [10] was “inactive” in each case. The Potency entry in [11], in assay [12], in [13], in [14] and in [15] was “inactive” each time. In addition, the compound was called inactive in [2], in [3], in assay [6], in assay [18], in assay [19] and in assay [20]. For the same compound, the activation in assay [16] is -0.0122% and 2.68%.
Turning to `CC(C)OC(=O)Cc1ccccc1`, the Potency in assay [1] was above 92 µM. Further, the Potency result in [17], in [7], in [8], in [9], in assay [10] and in assay [11] was “inactive” in each case. In addition, the Potency result in assay [12], in assay [13], in assay [14] and in assay [15] was “inactive” each time. Moreover, the compound was classed as inactive in assay [2], in assay [3], in [4], in assay [6], in [18] and in [19]. In addition, the outcome in assay [20] was inactive.
As for `N#CC(Br)Br`, the Potency is above 92 µM in assay [1] and 50.1 µM (active) in assay [10]. Moreover, the Potency entry in [17], in assay [5], in assay [7], in [8], in [9] and in assay [15] was “inactive” throughout. Further, the compound was classed as inactive in assay [2], in [3], in assay [6], in [19] and in assay [20]. Also, the activation in assay [16] is 1.38%.
For the compound `O=[N+]([O-])/C=C/c1ccccc1`, the Potency result in assay [17] and in assay [15] was “inactive” in each case. In addition, the Potency in assay [5] was 6.31 µM (active); in assay [8] it was 50.1 µM (active); in assay [11], 39.8 µM (active); in [12] it was 39.8 µM (active). Further, in assay [19], the compound was called inactive.
For `CC(C)[N+](=O)[O-]`, the Potency in assay [1] was above 92 µM. Further, the Potency result in assay [17], in assay [7], in assay [8], in [9], in assay [10] and in [11] was “inactive” each time. Moreover, the Potency result in [12], in assay [13] and in assay [15] was “inactive” each time. Further, the compound was classed as inactive in assay [2], in assay [3], in assay [4], in assay [18] and in assay [20]. For the same compound, the activation in assay [16] was 0.897%.
